From PubChem BioAssay
Activity calls are given as the source filed them.

Assays:
Albumin (Bos taurus) = Albumin (Bos taurus) (UniProt P02769); assay: compounds binding labelled BSA control protein – biochemical, small-molecule microarray, Alexa647 label, 635/667 nm fluorescence, artefact control for SMM control protein annotation, profiling panel (AID 1118); settings: BSA-A647 binding, fluorescence 635 nm, higher = more signal;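 note: score merges 667 nm emission intensity and signal-to-noise per printed compound spot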
[1] = probe aXIP binding to arrayed compounds – biochemical, NeuroSMM set, 635/667 nm fluorescence, primary screen (AID 1119); settings: small-molecule microarray, higher = more signal, called active from +8 up or from −8 down;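 note: probe is the protein aXip251-270 applied at 1 µg/mL to compound-printed slides; binding of probe to printed compounds measured as 667 nm fluorescence plus signal to noise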
[2] = probe aNOTCH3 binding on compound microarray – biochemical, small-molecule microarray, 635/667 nm fluorescence, primary screen (AID 1120); settings: higher = more signal;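 note: probe is a biotin-tagged antibody raised against NOTCH3 rather than NOTCH3 protein; score merges spot fluorescence near 667 nm with spot signal to noise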
[3] = probe aNOTCH2 binding on compound microarray – biochemical, small-molecule microarray, 635/667 nm fluorescence, primary screen (AID 1121); settings: higher = more signal;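 note: score merges feature fluorescence read at 667 nm with its signal to noise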
[4] = molecular target: Carbonic anhydrase 2 (Homo sapiens) (UniProt P00918); assay: compounds binding carbonic anhydrase 2 – biochemical, small-molecule microarray, Alexa647-labelled CAII, profiling panel (AID 1122); settings: CAII-A647 binding fluorescence, higher = more signal
[5] = COS7 lysate on small-molecule microarray, probe aHis, 635 nm (AID 1123); settings: COS7 cell lysate, fluorescence, higher = more signal;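 note: z-score combines 667nm fluorescence intensity with signal-to-noise per printed compound spot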
[6] = probe aLAP1 signal on lysate-treated microarray – cell lysate, small-molecule microarray, COS7 lysate, primary screen (AID 1124); settings: probe aLAP1, fluorescence, higher = more signal;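 note: lysate comes from COS7 cells expressing LAP1 and is applied at 0.3 µg/mL; score merges spot fluorescence near 667 nm with signal-to-noise over triplicate slides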
Sam68 (KHDRBS1) = assay: compounds binding KHDRBS1 protein – biochemical, small-molecule microarray, 635 nm fluorescence, primary screen (AID 1125); settings: higher = more signal;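 note: score merges 667 nm channel intensity with signal to noise over triplicate slides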
[7] = test system: Chordin-like protein 2 (CHRDL2); assay: compounds binding chordin-like 2 – biochemical, small-molecule microarray, 635 nm fluorescence, primary screen (AID 1126); settings: fluorescence 635 nm, higher = more signal;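 note: printed compound slides probed with Chrdl2 protein at 4 µg/mL for 1 h at 4 C; score merges 667 nm emission intensity with signal to noise over three replicate slides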
[8] = molecular target: Concanavalin-A (Canavalia ensiformis) (UniProt P02866); assay: compounds binding concanavalin A lectin – biochemical, small-molecule microarray, Alexa647 label, 635 nm, artefact control for SMM control protein annotation, primary screen (AID 1127); settings: ConA-A647 binding fluorescence, higher = more signal;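 note: z combines 667 nm emission intensity with signal-to-noise across three replicate slides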
Chain of Concanavalin-A (Canavalia ensiformis) (P02866 whole entry, looked up): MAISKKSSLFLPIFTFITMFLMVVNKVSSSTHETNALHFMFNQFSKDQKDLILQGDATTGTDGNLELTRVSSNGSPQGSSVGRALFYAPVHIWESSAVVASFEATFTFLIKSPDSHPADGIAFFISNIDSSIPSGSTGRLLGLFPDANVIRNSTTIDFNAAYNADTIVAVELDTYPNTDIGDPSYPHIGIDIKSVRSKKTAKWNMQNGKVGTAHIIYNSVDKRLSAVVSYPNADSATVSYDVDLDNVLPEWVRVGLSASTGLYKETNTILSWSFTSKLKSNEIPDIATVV

Chain of Albumin (Bos taurus) (P02769 whole entry, looked up): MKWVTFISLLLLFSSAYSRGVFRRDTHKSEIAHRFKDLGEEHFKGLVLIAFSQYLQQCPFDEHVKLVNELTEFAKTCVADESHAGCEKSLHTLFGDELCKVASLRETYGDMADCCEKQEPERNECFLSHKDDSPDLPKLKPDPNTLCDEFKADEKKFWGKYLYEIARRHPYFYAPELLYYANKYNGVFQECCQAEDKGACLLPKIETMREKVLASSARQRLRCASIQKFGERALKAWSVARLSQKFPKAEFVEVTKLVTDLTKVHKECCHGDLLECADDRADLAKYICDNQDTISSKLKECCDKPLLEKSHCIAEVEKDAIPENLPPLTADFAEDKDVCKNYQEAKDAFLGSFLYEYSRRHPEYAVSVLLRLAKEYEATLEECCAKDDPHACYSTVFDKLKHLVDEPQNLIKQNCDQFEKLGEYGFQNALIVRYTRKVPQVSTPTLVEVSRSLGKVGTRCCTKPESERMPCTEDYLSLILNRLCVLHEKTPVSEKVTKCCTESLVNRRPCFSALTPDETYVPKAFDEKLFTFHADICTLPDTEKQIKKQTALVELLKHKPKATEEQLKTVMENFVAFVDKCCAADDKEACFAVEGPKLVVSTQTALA

Q: What does the source list for `O=C1OC[C@@H](c2ccccc2)N2CC(/C=C/c3ccccc3)=CC12` (stereo not given in full)?
A: composite z-score (Albumin (Bos taurus)): 0.0154; composite Z-score [1]: 0.142 (inactive); composite z-score [2]: -0.36; composite z-score [3]: -0.189; composite z-score [4]: 0.453; composite z-score [5]: -0.428; composite z-score [6]: 0.133; composite z-score (Sam68 (KHDRBS1)): -1.57; composite z-score [7]: -0.713; composite z-score [8]: -0.044

Q: With `Cc1ccc(S[C@]2(C(=O)NC3CC3)CC(=O)N(Cc3ccccc3Cl)[C@@H]2c2ccc(CO)cc2I)cc1` as the compound, how does the composite z-score (Albumin (Bos taurus)) read?
A: 0.257

Q: And the composite Z-score [1]?
A: 0.331 (inactive)

Q: What about the composite z-score [2] of the same compound?
A: -0.0967

Q: And the composite z-score [3]?
A: -0.0419

Q: And the composite z-score [4]?
A: 0.68

Q: What about the composite z-score [5] of the same compound?
A: 2.52

Q: What about the composite z-score [6] of the same compound?
A: 0.944

Q: And the composite z-score (Sam68 (KHDRBS1))?
A: 1.13

Q: And the composite z-score [7]?
A: 0.506

Q: And the composite z-score [8]?
A: 0.904

Q: With `COc1cc(OC)c(C(O)C2C=CC3C(=O)N(c4ccccc4)C(=O)C3N2Nc2ccc(C#N)cc2)cc1Br` (stereo not given) as the compound, how does the composite z-score (Albumin (Bos taurus)) read?
A: 1.01

Q: What about the composite Z-score [1] of the same compound?
A: 1.5 (inactive)

Q: What about the composite z-score [2] of the same compound?
A: 0.334

Q: And the composite z-score [3]?
A: 0.401

Q: And the composite z-score [4]?
A: 0.849

Q: What about the composite z-score [5] of the same compound?
A: 2.49

Q: What about the composite z-score [6] of the same compound?
A: 1.41

Q: What about the composite z-score (Sam68 (KHDRBS1)) of the same compound?
A: 1.15

Q: What about the composite z-score [7] of the same compound?
A: 0.355

Q: And the composite z-score [8]?
A: 1.04

Q: With `COC(=O)[C@@]1(Cc2ccc(F)cc2)[C@H]2c3cc(C(=O)N4CCCC4)n(CCF)c3C[C@H]2CN1C(=O)c1ccccc1` as the compound, how does the composite z-score (Albumin (Bos taurus)) read?
A: 1.09

Q: And the composite Z-score [1]?
A: 0.803 (inactive)

Q: And the composite z-score [2]?
A: 1.82

Q: And the composite z-score [3]?
A: 0.948

Q: What about the composite z-score [4] of the same compound?
A: 0.811

Q: And the composite z-score [5]?
A: 3.46

Q: And the composite z-score [6]?
A: 0.829

Q: What about the composite z-score (Sam68 (KHDRBS1)) of the same compound?
A: 0.37

Q: What about the composite z-score [7] of the same compound?
A: 0.294

Q: What about the composite z-score [8] of the same compound?
A: 0.857

Q: With `CCOC(=O)C[C@H]1[C@H](OC(=O)Cc2ccc3c(c2)OCO3)[C@@H](NC(=O)Cc2ccc(OC)cc2)c2cc(OCCCO)ccc2N1C(=O)c1ccccc1` as the compound, how does the composite z-score (Albumin (Bos taurus)) read?
A: 0.793

Q: What about the composite Z-score [1] of the same compound?
A: -0.0539 (inactive)

Q: What about the composite z-score [2] of the same compound?
A: -0.141

Q: What about the composite z-score [3] of the same compound?
A: -0.0502

Q: What about the composite z-score [4] of the same compound?
A: 0.461

Q: And the composite z-score [5]?
A: 0.682

Q: And the composite z-score [6]?
A: -0.0207

Q: And the composite z-score (Sam68 (KHDRBS1))?
A: 1.01

Q: And the composite z-score [7]?
A: -0.353

Q: What about the composite z-score [8] of the same compound?
A: 0.277

Q: Which results are given for `O=C(CS)NCCCCCCNC(=O)[C@H]1C[C@H]2C(=O)N[C@@H](Cc3ccccc3)C(=O)N2[C@H]1c1cccc(OCCO)c1`?
A: composite z-score (Albumin (Bos taurus)): -0.428; composite Z-score [1]: 0.131 (inactive); composite z-score [2]: 0.605; composite z-score [3]: -0.084; composite z-score [4]: 0.684; composite z-score [5]: 2.21; composite z-score [6]: 0.519; composite z-score (Sam68 (KHDRBS1)): 1.29; composite z-score [7]: 1.24; composite z-score [8]: 0.892

Q: For `COCCOC(=O)N1C(=O)[C@@]2(c3cc(C#Cc4ccc(OC)cc4)ccc31)[C@H](C(=O)NC[C@H](O)c1ccccc1)[C@H]1C(=O)O[C@H](c3ccccc3)[C@H](c3ccccc3)N1[C@@H]2c1ccc(O)cc1`, which composite z-score (Albumin (Bos taurus)) is on record?
A: 0.148

Q: And the composite Z-score [1]?
A: 0.552 (inactive)

Q: And the composite z-score [2]?
A: 0.236

Q: What about the composite z-score [3] of the same compound?
A: -0.154

Q: And the composite z-score [4]?
A: 0.441

Q: And the composite z-score [5]?
A: 1.7

Q: What about the composite z-score [6] of the same compound?
A: 1.48

Q: And the composite z-score (Sam68 (KHDRBS1))?
A: 1.29

Q: What about the composite z-score [7] of the same compound?
A: 0.806

Q: And the composite z-score [8]?
A: 1.16

Q: For `CN1C2C=C(CCCO)C(C3C(=O)N(C(N)=O)C(=O)C32)C1c1cccs1` (stereo not given), which composite z-score (Albumin (Bos taurus)) is on record?
A: -0.435

Q: And the composite Z-score [1]?
A: -0.394 (inactive)

Q: And the composite z-score [2]?
A: -0.179

Q: And the composite z-score [3]?
A: 0.61

Q: What about the composite z-score [4] of the same compound?
A: 0.409

Q: What about the composite z-score [5] of the same compound?
A: 0.924

Q: And the composite z-score [6]?
A: -0.212

Q: What about the composite z-score (Sam68 (KHDRBS1)) of the same compound?
A: 0.226

Q: And the composite z-score [7]?
A: 1.51

Q: What about the composite z-score [8] of the same compound?
A: -0.0398

Q: Which results are given for `COC(=O)[C@@]1(Cc2ccccc2)[C@H]2c3cc(C(=O)N4CCCC4)[nH]c3C[C@H]2CN1C(=O)c1ccccc1`?
A: composite z-score (Albumin (Bos taurus)): 0.5; composite Z-score [1]: -0.37 (inactive); composite z-score [2]: 0.0203; composite z-score [3]: 0.111; composite z-score [4]: 0.722; composite z-score [5]: 3.51; composite z-score [6]: 0.341; composite z-score (Sam68 (KHDRBS1)): -1.81; composite z-score [7]: -0.782; composite z-score [8]: -1.15

Q: Which results are given for `COCCOC(=O)N1C(=O)[C@@]2(c3cc(C#Cc4ccc(OC)cc4)ccc31)[C@H](C(=O)N1CCCCCCC1)[C@H]1C(=O)O[C@H](c3ccccc3)[C@H](c3ccccc3)N1[C@@H]2c1ccc(O)cc1`?
A: composite z-score (Albumin (Bos taurus)): -0.617; composite Z-score [1]: 0.527 (inactive); composite z-score [2]: 0.807; composite z-score [3]: 0.0137; composite z-score [4]: 0.168; composite z-score [5]: 0.234; composite z-score [6]: 0.421; composite z-score (Sam68 (KHDRBS1)): 1.15; composite z-score [7]: 0.643; composite z-score [8]: 0.692

Q: For `Cc1ccc(S[C@]2(C(=O)O)CC(=O)N(Cc3ccccc3Cl)[C@@H]2c2ccc(CO)cc2)cc1`, which composite z-score (Albumin (Bos taurus)) is on record?
A: 0.489

Q: What about the composite Z-score [1] of the same compound?
A: -0.173 (inactive)

Q: What about the composite z-score [2] of the same compound?
A: -0.159

Q: What about the composite z-score [3] of the same compound?
A: -0.0519

Q: And the composite z-score [4]?
A: 0.75

Q: And the composite z-score [5]?
A: 1.72

Q: And the composite z-score [6]?
A: 0.591

Q: And the composite z-score (Sam68 (KHDRBS1))?
A: -0.503

Q: And the composite z-score [7]?
A: -0.828

Q: And the composite z-score [8]?
A: -0.503

Q: With `CCCC=C(CCC)[C@@H](NP(=O)(c1ccccc1)c1ccccc1)c1ccc(C(F)(F)F)cc1` as the compound, how does the composite z-score (Albumin (Bos taurus)) read?
A: 0.179

Q: What about the composite Z-score [1] of the same compound?
A: -0.349 (inactive)

Q: What about the composite z-score [2] of the same compound?
A: 0.26

Q: What about the composite z-score [3] of the same compound?
A: 0.0684

Q: What about the composite z-score [4] of the same compound?
A: -0.0457

Q: And the composite z-score [5]?
A: 0.442

Q: And the composite z-score [6]?
A: 0.207

Q: And the composite z-score (Sam68 (KHDRBS1))?
A: 1.14

Q: What about the composite z-score [7] of the same compound?
A: -0.13

Q: What about the composite z-score [8] of the same compound?
A: -0.482

Q: For `COc1cc(CO)cc(I)c1O[C@H]1C=C(C(=O)NCCO)C[C@@H](N(Cc2ccc(F)cc2)C(=O)C2CCCO2)[C@@H]1O` (stereo not given in full), which composite z-score (Albumin (Bos taurus)) is on record?
A: -0.53

Q: What about the composite Z-score [1] of the same compound?
A: -0.77 (inactive)

Q: And the composite z-score [2]?
A: -0.154

Q: What about the composite z-score [3] of the same compound?
A: -0.0781

Q: What about the composite z-score [4] of the same compound?
A: -0.124

Q: And the composite z-score [5]?
A: -0.248

Q: What about the composite z-score [6] of the same compound?
A: -0.144

Q: And the composite z-score (Sam68 (KHDRBS1))?
A: 0.0803

Q: What about the composite z-score [7] of the same compound?
A: 0.325

Q: And the composite z-score [8]?
A: -0.422

Q: With `COc1cc2c(cc1OC)CN(C(=O)[C@@H]1[C@H]3C(=O)O[C@H](c4ccccc4)[C@H](c4ccccc4)N3[C@H](c3ccccc3OCCO)[C@@]13C(=O)Nc1ccc(C#CC4(O)CCCCCC4)cc13)CC2` as the compound, how does the composite z-score (Albumin (Bos taurus)) read?
A: 0.319

Q: And the composite Z-score [1]?
A: 0.428 (inactive)

Q: What about the composite z-score [2] of the same compound?
A: 0.0316

Q: And the composite z-score [3]?
A: -0.0859

Q: And the composite z-score [4]?
A: 0.527

Q: What about the composite z-score [5] of the same compound?
A: 1.48

Q: What about the composite z-score [6] of the same compound?
A: 0.829

Q: And the composite z-score (Sam68 (KHDRBS1))?
A: 1.3

Q: What about the composite z-score [7] of the same compound?
A: 0.334

Q: And the composite z-score [8]?
A: 1.13
